Results from PubChem BioAssay (NCATS).
“And” between values parts separate entries of the source, which are not always exact repeats. Equal entries are not always repeated. Results filed as inconclusive are left out. A call without a number means that no potency is given here. Unmarked numbers belong to inactive results. The source made the active and inactive calls. Calls come from the whole dose curve; as a rule, active = well fitted curve in the direction sought with a large enough effect; inconclusive = small, poorly fitted or top-dose-only effect, or another doubt; inactive = no such curve, though single readings can be large; an effect the other way counts as inactive or inconclusive.

Columns and labels:
[1] = molecular target: Cytochrome P450 3A7 (Homo sapiens) (UniProt P24462); test: Cytochrome P450 family 3 subfamily A member 7 (CYP3A7) small molecule antagonists: luciferase biochemical qHTS assay (AID 1963596); note: nearly all actives have a fitted effect of over 40% in size; note: potency is the fitted concentration of half-maximal effect
Method in brief: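 Biochemical CYP3A7 activity measured with P450-Glo system: luciferin formed from proluciferin substrate in NADPH-driven reaction (1 h, room temperature) after 10 min compound preincubation. Signal in relative luminescence units.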

[2] = Viability qHTS for spleen associated tyrosine kinase inhibitor (SYKi) drug resistant MV4-11 cells (AID 1963824); note: nearly all actives have a fitted effect of over 35% in size; note: potency is the fitted concentration of half-maximal effect
Method in brief: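 CellTiter-Glo luminescence, read 10 min after reagent addition, reports viability after a 72 hr compound exposure. Cells are an MV4-11 line made resistant to SYK inhibition, seeded at 500 per well onto compound-containing plates.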

[3] = Cellular viability qHTS for adrenocortical cancer (ACC) cell line NCI-H295R (AID 1963990); note: nearly all actives have a fitted effect of over 60% in size; note: potency is the fitted concentration of half-maximal effect
Method in brief: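 Adrenocortical carcinoma cells, suspended at 300 000 cells/mL in serum-free DMEM plus ITS, rested overnight before pin transfer of compound. After two days' incubation, ATP-dependent luminescence was recorded and curve-fitted.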

[4] = Cellular viability qHTS for adrenocortical cancer (ACC) cell line SW-13 (AID 1963989); conditions: SW-13 ACC cells viability, CellTiter-Glo, 48 h; activity (max response): hits give low values; note: nearly all actives have a fitted effect of over 65% in size; note: potency is the fitted concentration of half-maximal effect;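 for activity (max response): cells grown in serum-free medium with ITS supplement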
Method in brief: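 IC50 and maximal-response values come from four-parameter logistic fits of titration data. SW-13 cells in serum-free medium received compounds (up to 46 uM final) for 48 h before CellTiter-Glo luminescence.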

[5] = Quantitative highthroughput screen to assess conditional lethalithy of P12 Ichikawa cells grown in Human Plasma-Like Medium with dialyzed fetal bovine serum (HPLM+ds) (AID 1963879); conditions: Potency: viability; note: series mostly up to about 46 µM; nearly all actives have a fitted effect of over 35% in size
Method in brief: (§1)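 Each medium arm—HPLM with 10% dialyzed FBS, or RPMI1640 with 5 mM glucose and 10% untreated or dialyzed FBS—was screened against an 11-point, 3-fold compound titration for 48 h at 37 °C, with CellTiter-Glo luminescence as endpoint.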

[6] = Quantitative highthroughput screen to assess conditional lethalithy of P12 Ichikawa cells grown in RPMI1640 with dialyzed fetal bovine serum (RPMI+ds) (AID 1963880); conditions: Potency: P12-Ichikawa viability; note: nearly all actives have a fitted effect of over 35% in size
Method in brief: as §1

[7] = Quantitative highthroughput screen to assess conditional lethalithy of P12 Ichikawa cells grown in RPMI1640 with untreated serum (RPMI+s) (AID 1963881); conditions: Potency: viability; note: series mostly up to about 46 µM; nearly all actives have a fitted effect of over 35% in size
Method in brief: as §1

Cytochrome P450 3A7 (Homo sapiens), sequence (P24462 whole entry, looked up): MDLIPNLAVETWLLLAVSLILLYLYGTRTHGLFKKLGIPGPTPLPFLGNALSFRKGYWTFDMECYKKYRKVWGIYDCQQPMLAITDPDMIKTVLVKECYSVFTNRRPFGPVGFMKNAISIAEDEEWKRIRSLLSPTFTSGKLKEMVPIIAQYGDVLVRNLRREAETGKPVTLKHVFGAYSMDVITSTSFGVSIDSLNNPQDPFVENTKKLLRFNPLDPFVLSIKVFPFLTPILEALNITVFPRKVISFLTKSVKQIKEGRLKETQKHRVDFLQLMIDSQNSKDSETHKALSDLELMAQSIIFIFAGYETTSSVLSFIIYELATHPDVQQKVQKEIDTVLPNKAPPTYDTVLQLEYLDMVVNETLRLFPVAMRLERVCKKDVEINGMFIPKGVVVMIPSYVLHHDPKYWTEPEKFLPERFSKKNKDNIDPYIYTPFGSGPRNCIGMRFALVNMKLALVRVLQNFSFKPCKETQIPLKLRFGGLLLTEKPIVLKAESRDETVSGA

COC1CC(=C(c2cccs2)c2cccs2)C[N+](C)(C)C1 (stereo not drawn)
Potency [1]: inactive | Potency [2]: 16.8 µM (active) | Potency [3]: inactive

CCOC(=O)NC(C)(C)Cc1ccc(Cl)cc1
Potency [1]: inactive | Potency [2]: inactive | activity (max response) [4]: -3.94%

C1CN2CCC1CC2
Potency [1]: inactive | Potency [2]: inactive | activity (max response) [4]: 2.77% | Potency [3]: inactive

CN(C)C(=O)Oc1cc(OC(=O)N(C)C)cc(C(O)CNC(C)(C)C)c1 (stereo not drawn)
Potency [1]: inactive | activity (max response) [4]: -8.28%

O=[N+]([O-])O[C@H]1CO[C@H]2[C@@H]1OC[C@H]2O[N+](=O)[O-]
Potency [1]: inactive | Potency [2]: inactive | activity (max response) [4]: 12.6% | Potency [3]: inactive

C#C[C@]1(O)CC[C@H]2[C@@H]3CCC4=CC(=O)CCC4=C3C=C[C@@]21CC
Potency [1]: inactive | Potency [2]: inactive | activity (max response) [4]: 13.9% | Potency [3]: inactive

COCC1(CO)C(=O)C2CCN1CC2 (stereo not drawn)
Potency [1]: inactive | activity (max response) [4]: 9.27%

CNC(C)(C)Cc1ccccc1
Potency [1]: inactive | Potency [2]: inactive | activity (max response) [4]: -4.09% | Potency [3]: inactive

COc1ccc(C(CN(C)C)C2(O)CCCCC2)cc1 (stereo not drawn)
Potency [1]: inactive | Potency [2]: inactive | Potency [5]: inactive | Potency [6]: inactive | Potency [7]: inactive | activity (max response) [4]: 0.648% | Potency [3]: inactive

OCCOc1ccccc1
Potency [1]: inactive | Potency [2]: inactive | activity (max response) [4]: 8.17% | Potency [3]: inactive

O=C(N[C@H]1N=C(c2ccccc2F)c2cccc3c2N(CC3)C1=O)c1cc2ccccc2[nH]1
Potency [1]: inactive | activity (max response) [4]: 11.2%

O=C(O)CCCOc1ccc(Cl)cc1Cl
Potency [1]: inactive | activity (max response) [4]: -0.391%

CN1C(=O)[C@@H](NC(=O)c2cc3ccccc3[nH]2)N=C(c2ccccc2)c2ccccc21
Potency [1]: inactive | Potency [2]: 4.22 µM (active) | activity (max response) [4]: -6.85% | Potency [3]: inactive

C[C@H]1CNCCc2ccc(Cl)cc21
Potency [1]: inactive | Potency [2]: inactive | activity (max response) [4]: -1.47%

CC(C)(N)Cc1ccc(Cl)cc1
Potency [1]: inactive | Potency [2]: inactive | activity (max response) [4]: 9.02%

CCOCCOC(C)=O
Potency [1]: inactive | activity (max response) [4]: 7.41%

CCCN(CCC)c1c([N+](=O)[O-])cc(S(N)(=O)=O)cc1[N+](=O)[O-]
Potency [1]: 1.12 µM (active) | Potency [2]: 21.7 µM (active) | Potency [4]: 7.94 µM (active) | Potency [3]: 7.94 µM (active)

CC1=C(C(=O)O)N2C(=O)[C@@H](N)[C@H]2SC1
Potency [1]: inactive | activity (max response) [4]: 6.68%

Sc1ccccc1Cl
Potency [1]: inactive | Potency [2]: inactive

c1cc2c(c(N3CCNCC3)c1)OCCO2
Potency [1]: inactive | Potency [2]: inactive | activity (max response) [4]: -0.802%

C[C@]12CC[C@H]3[C@@H](CC=C4C[C@@H](O)CC[C@@]43C)[C@@H]1CC[C@@H]2O
Potency [1]: inactive | activity (max response) [4]: 5.93%

NN=C(N)N
Potency [1]: inactive | Potency [2]: inactive | activity (max response) [4]: 12.8% | Potency [3]: inactive

O=[N+]([O-])c1ccc([As](=O)(O)O)cc1
Potency [1]: inactive | activity (max response) [4]: 4.1% | Potency [3]: inactive

Clc1ccccc1N1CCNCC1
Potency [1]: inactive | Potency [2]: inactive | Potency [3]: inactive

Nc1ccccc1C(=O)OCC(O)CO (stereo not drawn)
Potency [1]: inactive | Potency [2]: inactive | activity (max response) [4]: 6.9%

CCC1(CC)C(=O)NC(=O)NC1=O
Potency [1]: inactive | Potency [2]: inactive | activity (max response) [4]: -9.27%

C[C@H]1O[C@@H](O[C@H]2[C@@H](O)C[C@H](O[C@H]3[C@@H](O)C[C@H](O[C@H]4CC[C@@]5(C)[C@H](CC[C@@H]6[C@@H]5CC[C@]5(C)[C@@H](C7=CC(=O)OC7)CC[C@]65O)C4)O[C@@H]3C)O[C@@H]2C)C[C@H](O)[C@@H]1O
Potency [1]: inactive | Potency [2]: 47.3 nM (active) and 38.5 nM (active) | Potency [4]: 0.0184 µM (active) | Potency [3]: 0.0651 µM (active)

c1ccc(N2CCNCC2)cc1
Potency [1]: inactive | Potency [2]: inactive | activity (max response) [4]: 12.6% | Potency [3]: inactive

[N-]=[N+]=CC(=O)OC[C@H](N)C(=O)O
Potency [1]: inactive | Potency [2]: inactive | activity (max response) [4]: -8.61%

CCCC1CCCCN1 (stereo not drawn)
Potency [1]: inactive | activity (max response) [4]: 12.1% | Potency [3]: inactive

OCCCCC#Cc1cncc(OC[C@@H]2CCN2)c1
Potency [1]: inactive | Potency [2]: inactive
